Measurements: PubChem BioAssay AID624273 (Broad Institute, 2012)
Hit rate of the full screen: of about 1,000 compounds, about 230 (23%) were called active. About 1% were inconclusive and are not listed. How the calls were made is not given here. Some of the results follow. Results with a measured potency or affinity are listed apart.

These compounds were tested against Long-chain-fatty-acid--AMP ligase FadD28 (Mycobacterium tuberculosis (strain ATCC 25618 / H37Rv)) (UniProt P9WQ59) (assay: inhibitors of FadD28 bisubstrate probe binding, dose response, biochemical, fluorescence polarization, cherry-pick (AID 624273)). Details: series mostly up to 50 µM.
Chain of Long-chain-fatty-acid--AMP ligase FadD28 (Mycobacterium tuberculosis (strain ATCC 25618 / H37Rv)) (P9WQ59 whole entry, looked up): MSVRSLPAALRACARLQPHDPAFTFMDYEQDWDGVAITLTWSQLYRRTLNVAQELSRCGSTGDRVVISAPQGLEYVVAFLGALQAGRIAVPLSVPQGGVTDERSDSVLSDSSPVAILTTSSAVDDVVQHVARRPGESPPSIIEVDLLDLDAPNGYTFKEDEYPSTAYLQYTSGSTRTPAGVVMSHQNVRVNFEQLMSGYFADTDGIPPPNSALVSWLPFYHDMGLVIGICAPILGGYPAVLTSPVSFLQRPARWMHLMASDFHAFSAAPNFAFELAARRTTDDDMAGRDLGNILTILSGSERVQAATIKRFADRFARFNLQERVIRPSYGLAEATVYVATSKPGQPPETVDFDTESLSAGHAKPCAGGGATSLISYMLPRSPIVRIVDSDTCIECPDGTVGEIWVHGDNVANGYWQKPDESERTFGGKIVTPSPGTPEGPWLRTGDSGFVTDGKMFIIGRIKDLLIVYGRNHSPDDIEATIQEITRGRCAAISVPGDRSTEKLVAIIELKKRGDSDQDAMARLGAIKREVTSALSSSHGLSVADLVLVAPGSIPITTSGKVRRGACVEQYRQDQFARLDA
With O=C(/C=C/c1ccco1)Nc1sc2c(c1C(=O)O)CCC2 the outcome was “inactive”.
For CC(=O)Nc1ccc(NC(=O)CSc2nc3nc(C)cc(C)c3c(=O)[nH]2)cc1, the outcome was “inactive”.
For COc1ccc(-n2nnnc2SCC(=O)c2ccc(O)c(O)c2)cc1, the outcome was “inactive”.
With CCC(=O)Nc1cccc(-n2nnnc2SCC(=O)c2ccc(C)c(C)c2)c1 the outcome was “inactive”.
In the case of CCOc1ccccc1NC(=O)CN(C)S(=O)(=O)c1cnc[nH]1, the outcome is reported as “inactive”.
In the case of Cc1cc(SCNC(=O)c2ccccc2)nc(C(C)C)n1, the outcome is reported as “inactive”.
For COc1ccc(C(C(=O)NC2CCCCC2)N(C(=O)c2sc(C)nc2C)c2ccc(OC)cc2)cc1 (centres undefined), the outcome was “inactive”.
Cc1c(Cc2ccc3c(c2)OCO3)sc(NC(=O)c2ccc3ccccc3c2)c1C(N)=O was tested, and the outcome was “inactive”.
With CCOC(=O)CNC(=O)Cn1cnc2c(cnn2-c2ccc(C)cc2)c1=O the outcome was “inactive”.
In the case of O=c1c2ccccc2c(-c2ccc(O)cc2)nn1-c1cccc(C(F)(F)F)c1, the outcome is reported as “inactive”.
With CC(C)CN(C(=O)c1ccc(-n2cncn2)c([N+](=O)[O-])c1)C1CCS(=O)(=O)C1 (centres undefined) the outcome was “inactive”.
With C/C(Cl)=C\Cn1c(O)c(N=O)c2ccccc21 the outcome was “inactive”.
In the case of CC(=O)N1CC2(C)CN(C(C)=O)CC(C)(C1)C2=O, the outcome is reported as “inactive”.
For O=C1ON=C(c2cccc([N+](=O)[O-])c2)/C1=C/c1ccc(O)cc1, the outcome was “inactive”.
For O=C(O)CC1S/C(=N/N=C/c2ccc(-c3ccc(Cl)c([N+](=O)[O-])c3)o2)NC1=O (centres undefined), the outcome was “inactive”.
With Cc1ccc(-n2cccc2/C=C2/NC(=O)N(CC(=O)Nc3cccc(C)c3)C2=O)cc1 the outcome was “inactive”.
For COCCNC(=O)C1CCC(CNS(=O)(=O)c2ccc3c(c2)CC(C)N3C(=O)C2CC2)CC1 (centres undefined), the outcome was “inactive”.
With COc1ccc(N/C=C(\C2OC(=O)c3ccccc32)[N+](=O)[O-])cc1 (centres undefined) the outcome was “inactive”.
CCOc1cc(C2C(C(=O)OC(C)C)=C(C)N=C3SCCC(=O)N32)ccc1OC(C)=O (centres undefined) was tested, and the outcome was “inactive”.
For c1ccc2c(C[C@@H]3CNCCN3CC3CCCCC3)cccc2c1, the outcome was “inactive”.
For COC(=O)CSc1nc2ccccc2nc1SCC(=O)OC, the outcome was “inactive”.
O=[N+]([O-])c1ccc(OCCn2cncn2)cc1 was tested, and the outcome was “inactive”.
With COC(=O)c1ccc(Cl)c(NS(=O)(=O)c2ccc3c(c2)OCCO3)c1 the outcome was “inactive”.
With Cc1cc(C)n(CCN(C)C(=O)CCc2nnc(-c3ccc4c(c3)OCO4)o2)n1 the outcome was “inactive”.
CN(C)C=NCCn1c(N2CCOCC2)nc2c1c(=O)n(C)c(=O)n2C was tested, and the outcome was “inactive”.
With O=C(O)CN1CCN(Cc2ccccc2F)C1=O the outcome was “inactive”.
With C=CCn1c(SCC(N)=O)nnc1-c1cnccn1 the outcome was “inactive”.
With CCOC(=O)c1nc(NCc2cccnc2)c2ccccc2n1 the outcome was “inactive”.
For Cc1ccc(S(=O)(=O)N(CC(=O)Nc2cc(C)ccc2C)C(=O)N2CCN(C)CC2)cc1, the outcome was “inactive”.
With CN(CC(=O)Nc1ccc(Cl)c(C(F)(F)F)c1)C(=O)c1cccnc1Sc1ccccc1 the outcome was “inactive”.
For O=C(O)c1c(C(=O)O)c(-c2ccc(Br)cc2)n2c1CSC2, the outcome was “inactive”.
For CCCC1SCC(C)(C)NC1=O (centres undefined), the outcome was “inactive”.
Cc1cc(S(=O)(=O)Nc2c(NC3CCCCC3)c3ccccc3oc2=O)ccc1F was tested, and the outcome was “inactive”.
With CCCCC(=O)OCC(=O)C1(O)Cc2c(O)c3c(c(O)c2C(OC2CC(NC(=O)C(F)(F)F)C(O)C(C)O2)C1)C(=O)c1c(OC)cccc1C3=O (centres undefined) the outcome was “inactive”.
For CN(Cc1cn(-c2ccccc2)nc1-c1ccc(F)cc1)C(=O)CCC(=O)O, the outcome was “inactive”.
With CCC(C)/C=C(C)/C=C/C1=CC2=C(Cl)C(=O)C(C)(OC(C)=O)C(=O)C2=CO1 (centres undefined) the outcome was “inactive”.
For CCC1CCc2c(sc(NC(=O)CSc3nc(-c4ccco4)cc(C(F)(F)F)n3)c2C#N)C1 (centres undefined), the outcome was “inactive”.
N#Cc1c(NC(=O)c2cccc(S(=O)(=O)Nc3ccc(C(=O)O)cc3)c2)sc2c1CCCC2 was tested, and the outcome was “inactive”.
COC1(OC)N=C(N)C2(C#N)C(c3ccc(F)cc3)C12C#N (centres undefined) was tested, and the outcome was “inactive”.
In the case of CCCN(CC(=O)Nc1ccccc1C)C(=O)CCl, the outcome is reported as “inactive”.
O=C(CCc1nc2ccccc2c(=O)[nH]1)NCc1ccco1 was tested, and the outcome was “inactive”.
In the case of Nc1ccc(Cc2ccc(N)c(C(=O)O)c2)cc1C(=O)O, the outcome is reported as “inactive”.
In the case of O=C(O)Cc1csc(-c2ccccc2)n1, the outcome is reported as “inactive”.
With CCN(CC)c1nc2n(c(=O)n1)CCO2 the outcome was “inactive”.
In the case of CC(C)(C)c1ccc(Cn2nnc3c(=O)[nH]c(C4CCCN(C(=O)c5ccco5)C4)nc32)cc1 (centres undefined), the outcome is reported as “inactive”.
For O=[N+]([O-])c1cc(Cl)ccc1Nc1ccccc1, the outcome was “inactive”.
In the case of Cn1nc([N+](=O)[O-])c(C(C#N)c2nc3ccccc3n2C)c(Cl)c1=O (centres undefined), the outcome is reported as “inactive”.
For CCOC(OCC)c1nc(N)[nH]c(=O)c1CCCCc1ccccc1, the outcome was “inactive”.
In the case of Cn1c(=O)c2c(ncn2CC(=O)N/N=C/c2ccc(Br)s2)n(C)c1=O, the outcome is reported as “inactive”.
In the case of COc1ccc(NC(=O)Nc2c(O)ccc3ccccc23)cc1, the outcome is reported as “inactive”.
With CCN(CC)S(=O)(=O)c1ccc(NC(=O)COC(=O)c2cc(S(=O)(=O)Nc3ccc(OC)cc3)ccc2O)cc1 the outcome was “inactive”.
In the case of Cc1[nH]n(-c2ccccc2)c(=O)c1N=Nc1c(Cl)cccc1Cl, the outcome is reported as “inactive”.
Cc1ccc(-n2cc(CNC(C)Cn3cncn3)c(-c3ccc(F)cc3)n2)cc1 (centres undefined) was tested, and the outcome was “inactive”.
In the case of Cc1cccc(CN2C(=O)N/C(=C/c3cc(C)n(-c4cc(C)ccn4)c3C)C2=O)c1, the outcome is reported as “inactive”.
O=C(O)CCC(=O)NC1CCCCC1 was tested, and the outcome was “inactive”.
COc1ccc(NC(=O)CSc2n[nH]c(-c3ccco3)n2)cc1 was tested, and the outcome was “inactive”.
With O=C1C(=O)c2cccnc2-c2ncccc21 the outcome was “inactive”.
For CC(=O)C1C(c2cccc([N+](=O)[O-])c2)C2C(C)=NN=C2CC1(C)O (centres undefined), the outcome was “inactive”.
In the case of COc1ccc(N2CCN(S(=O)(=O)c3ccc(-c4cc(C)no4)s3)CC2)cc1, the outcome is reported as “inactive”.
COc1ccc(/C=N/N(Cc2ccccc2)c2ccccc2)cc1O was tested, and the outcome was “inactive”.
Cc1ccc(S(=O)(=O)N2CCC(C(=O)NCCCN3CCOCC3)CC2)cc1C was tested, and the outcome was “inactive”.
For COc1cc(/C=C2\SC(=S)N(NC(=O)c3ccc(O)cc3)C2=O)ccc1O, the outcome was “inactive”.
With C=CCn1c(-c2cccn(Cc3ccc(Cl)cc3)c2=O)n[nH]c1=S the outcome was “inactive”.
In the case of O=C(O)c1ccc(N2CC3CC(C2)c2cccc(=O)n2C3)c(NS(=O)(=O)c2cccc(C(F)(F)F)c2)c1 (centres undefined), the outcome is reported as “inactive”.
For CN(C(=O)c1ccc(NC(=O)Cc2cccc(NC(=O)C3CCCN(C(=O)c4ccccc4)C3)c2)cc1)C1CC1 (centres undefined), the outcome was “inactive”.
COc1ccc(N2CCN(C(CNC(=O)COc3ccccc3)c3ccco3)CC2)cc1 (centres undefined) was tested, and the outcome was “inactive”.
For O=C(c1ccc(=O)[nH]n1)N1CCN(S(=O)(=O)c2cccc(F)c2)CC1, the outcome was “inactive”.
For O=C(N/C(=C/c1ccc(Br)cc1)C(=O)N1CCCC1)c1ccccc1F, the outcome was “inactive”.
For FC(F)(F)c1cnc(C(c2ccccn2)c2ncn[nH]2)c(Cl)c1 (centres undefined), the outcome was “inactive”.
In the case of COc1cc2c3c(c1)/C(=C1/SC(NC(C)=O)=NC1=O)C(=O)N3C(C)(C)C=C2C, the outcome is reported as “inactive”.
With Cc1ccc(NC(=O)C2CC(=O)N(c3ccc4c5c(cccc35)CC4)C2)cc1 (centres undefined) the outcome was “inactive”.
For CCc1ccc(CN(C)Cc2nc(Cc3cccc(C(F)(F)F)c3)no2)nc1, the outcome was “inactive”.
CCn1c(C)c(C)c2cc(C(=O)N3CCCC3)ccc21 was tested, and the outcome was “inactive”.
With COc1ccc(C(=O)NCC(=O)OCC(=O)NCc2cccs2)cc1 the outcome was “inactive”.
In the case of CCc1ccccc1OCC(=O)Nc1ccc(S(N)(=O)=O)cc1, the outcome is reported as “inactive”.
In the case of Cn1cc(S(=O)(=O)N2CCCC2)cc1C(=O)NCCc1ccccc1, the outcome is reported as “inactive”.
In the case of COc1ccc(CSCC(=O)Nc2ccc(S(=O)(=O)N3CCCCCC3)cc2)cc1, the outcome is reported as “inactive”.
In the case of COc1cccc(OC)c1OCCN(C)C, the outcome is reported as “inactive”.
With COc1cccc(CCNCc2ccc(SC)cc2)c1 the outcome was “inactive”.
With O=C(NCc1cccnc1)c1cc(-c2ccccc2)on1 the outcome was “inactive”.
CCOc1ccc(S(=O)(=O)N2CCN(C(=S)NCC3CCCO3)CC2)cc1 (centres undefined) was tested, and the outcome was “inactive”.
For Cc1cccc2sc(NNC(=O)c3ccc(S(=O)(=O)N4CCCC(C)C4)cc3)nc12 (centres undefined), the outcome was “inactive”.
In the case of CN(C)/C=C/C(=O)c1ccc([N+](=O)[O-])c(CS(=O)(=O)c2ccc(Cl)cc2)c1, the outcome is reported as “inactive”.
Cc1cc(C)cc(N(C(=O)C(F)(F)F)C(C(=O)NC2CCCCC2)c2cccs2)c1 (centres undefined) was tested, and the outcome was “inactive”.
CCc1cccc2c(C(=O)CN3C(=O)NC4(CCCCC4)C3=O)c[nH]c12 was tested, and the outcome was “inactive”.
In the case of Cc1ccc(C)c(C(=O)CN2C(=O)C(=O)N(C3CCCC3)C2=O)c1, the outcome is reported as “inactive”.
With O=c1oc2c(CN3CCOCC3)c(O)c(Cl)cc2c2c1CCCC2 the outcome was “inactive”.
CCCCCCCCSc1nnc(CSc2nc3nc(C)cc(C)n3n2)o1 was tested, and the outcome was “inactive”.
For CCc1ccccc1Nc1nc(-c2cccnc2)cs1, the outcome was “inactive”.
For CC1CCCCN1C(=O)CCS(=O)(=O)c1cccc2nonc12 (centres undefined), the outcome was “inactive”.
In the case of CSc1ccc(NC(=O)Nc2ccc(C(=O)NCC(=O)O)cc2)cc1, the outcome is reported as “inactive”.
For CCCCCCCCCCCCCCCC(=O)Nc1ccn(C2OC(CO)C(O)C2O)c(=O)n1 (centres undefined), the outcome was “inactive”.
COc1ccc(-c2noc(CNC(=O)c3ccc4c(c3)OCO4)n2)cc1 was tested, and the outcome was “inactive”.
O=[N+]([O-])c1cc(C(F)(F)F)ccc1NCCc1c[nH]c2ccc(O)cc12 was tested, and the outcome was “inactive”.
With O=C(C(=O)N1CCCCCC1)c1c[nH]c2ccccc12 the outcome was “inactive”.
With Nc1cc(OC(=O)c2ccc(F)cc2)nn1S(=O)(=O)c1ccccc1 the outcome was “inactive”.
With COc1ccc(C2C(C#N)=C(N)N(c3ccccc3)C3=C2C(=O)CCC3)cc1Cn1cc([N+](=O)[O-])cn1 (centres undefined) the outcome was “inactive”.
In the case of COc1cc(/C=C2\SC(=S)N(NC(=O)c3ccccc3O)C2=O)ccc1O, the outcome is reported as “inactive”.
Cc1ccn2c(CNCCn3cccn3)c(C(=O)N3CCCCCC3)nc2c1 was tested, and the outcome was “inactive”.
In the case of COc1cc2cncc(Cc3ccc(Cl)cc3)c2cc1OC, the outcome is reported as “inactive”.
CC1(C)CC(=O)C(C(c2ccncc2)C2C(=O)CC(C)(C)CC2=O)C(=O)C1 was tested, and the outcome was “inactive”.
For CN1CCN(CCCN2c3ccccc3Sc3ccc(Cl)cc32)CC1, the outcome was “inactive”.
O=C(CSc1nncn1-c1cccnc1)N1CCOCC1 was tested, and the outcome was “inactive”.
For CN(Cc1cccc([N+](=O)[O-])c1)Cc1cccc2ccccc12, the outcome was “inactive”.
